Screening data: PubChem, National Center for Advancing Translational Sciences (NCATS)
A selection: hits, their analogues and other compounds. The true share with any hit is near 1.7%.
GLP-1R agonist: GLP-1 receptor (human) agonism | HEK293 GLP-1R CRE-luciferase, luminescence, 4-6 h; cells express a hypersensitive GLP-1R form | 0.007% of 380,000 active | AID 624172 | Potency, µM (top dose mostly 45.6 µM), for the others: top-dose activation, usual class: activators; further: % of control where 0% means no effect
RGS4 inh: human RGS4 inhibition; P49798; Transcreener GDP fluorescence polarization, RGS4-accelerated GTP hydrolysis; Potency, µM (highest dose often 114 µM), without a hit: at the top dose activity change, negative = inhibition, hits mostly inhibitors; 0.039% of 390,000 active; AID 504845; further: on the % scale 0 is the no-effect control and ±100 the full control effect; nearly all actives have a fitted effect of over 75% in size
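MLSMR compounds (23 nl, pin-transferred) preincubated 10 min at room temperature with a 500nM (2x) first reagent, then RGS4 at 900nM (2x) plus Transcreener GDP mix added; fluorescence polarization (620/688 nm) read before and after 90 min at 30 °C.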
PTHR1 agonist: activates the human parathyroid hormone receptor PTHR1 | Q03431 | HEK293 GP2 PTHR1 cells, GloSensor cAMP luminescence, 1 h | Potency, µM (highest dose often 115 µM), for inactives: at the top dose activation, actives largely listed as activators | 0.075% of 410,000 active | AID 743266; further: nearly all actives have a fitted effect of over 55% in size
Target sequence (Q03431 whole entry, looked up): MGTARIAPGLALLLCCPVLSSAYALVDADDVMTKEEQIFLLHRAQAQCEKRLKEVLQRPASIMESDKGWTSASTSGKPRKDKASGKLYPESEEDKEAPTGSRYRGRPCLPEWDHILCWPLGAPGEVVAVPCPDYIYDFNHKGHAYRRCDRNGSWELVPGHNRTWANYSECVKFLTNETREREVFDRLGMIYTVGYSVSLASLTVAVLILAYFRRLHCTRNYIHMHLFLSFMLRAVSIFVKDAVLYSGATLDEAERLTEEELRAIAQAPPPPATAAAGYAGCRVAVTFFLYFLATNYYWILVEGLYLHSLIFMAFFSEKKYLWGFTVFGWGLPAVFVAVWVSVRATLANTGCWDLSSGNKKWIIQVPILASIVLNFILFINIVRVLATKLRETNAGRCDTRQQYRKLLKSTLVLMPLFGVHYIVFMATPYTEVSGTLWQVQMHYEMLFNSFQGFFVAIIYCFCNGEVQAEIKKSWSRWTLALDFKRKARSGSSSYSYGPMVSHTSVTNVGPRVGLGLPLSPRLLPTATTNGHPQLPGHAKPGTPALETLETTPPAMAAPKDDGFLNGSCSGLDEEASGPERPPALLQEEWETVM
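HEK-293-derived GP2 cells expressing PTHR1 and a GloSensor cAMP reporter, 3,000/well, plated overnight, given luciferin plus IBMX (each 0.5 mM as added) for 1 h at 37 °C, then compound for 1 h at 37 °C. Luminescence was read after 15 min at room temperature.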
GLP1R cytotox: cytotoxicity in counter-screen for GLP-1R inverse agonists | HEK293 cAMP-luciferase reporter cells, luminescence, 24 h | Potency, µM (highest dose often 38.3 µM), without a hit: at the top dose activity change, negative = inhibition, hits mostly inhibitors | 0.13% of 410,000 active | AID 624418;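 further: loss of luciferase light is scored as toxicity; on the % scale 0 is the no-effect control and ±100 the full control effect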
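To flag toxic compounds, the library was rerun on cells for 24 hr at 37 deg C and 5% CO2. Viability-linked luminescence was captured 12 min after adding luciferase detection reagent.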
GLP1R inv ag: inverse agonists of human GLP-1 receptor | HEK293 GLP-1R CRE-luciferase, luminescence, 24 h; GLP-1R form is constitutively active | Potency, µM (doses to about 38.3 µM), without a hit: at the top dose activity change, negative = inhibition, actives largely listed as inhibitors | 1.6% of 410,000 active | AID 624417; further: on the % scale 0 is the no-effect control and ±100 the full control effect; nearly all actives have a fitted effect of over 55% in size
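Luminescence readout: a drop in cAMP-driven luciferase signal flags inverse agonism at a constitutively active GLP-1R stably expressed in HEK293. Compound exposure lasted 24 hr at 37 deg C, 5% CO2.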
Starred values were filed as active, the others as inactive; [ ] = dose if it differs, or a comment. The call rests on the fitted dose curve; in most records, active means well fitted curve in the direction sought with a large enough effect; inconclusive means small, poorly fitted or top-dose-only effect, or another doubt; inactive means no such curve, though single readings can be large; an effect the other way counts as inactive or inconclusive. Potency means the concentration at half of the fitted maximal effect.

For c1ccc(NN=C(c2ccccc2)c2cccs2)cc1 the results were GLP-1R agonist 2%, PTHR1 agonist -19%, GLP1R cytotox 10% and GLP1R inv ag inconclusive.
Screening O=C(NN=C1CCCC1)c1[nH]c2ccc(Br)cc2c1-c1ccccc1 returned GLP-1R agonist 26%, RGS4 inh -54%, PTHR1 agonist -11%, GLP1R cytotox inconclusive and GLP1R inv ag 5µM*.
CC(Sc1nnc(CN2CCCC2)n1Cc1ccccc1)C(=O)Nc1ccc(F)cc1 (stereo not given) was read as GLP-1R agonist -5%, RGS4 inh -15%, PTHR1 agonist inactive, GLP1R cytotox 0% and GLP1R inv ag inconclusive.
O=C(CSc1ccc(-c2ccccn2)nn1)Nc1cccc(F)c1 was read as GLP-1R agonist 13%, RGS4 inh -36%, PTHR1 agonist -6%, GLP1R cytotox 2% and GLP1R inv ag 9%.
CCC(=O)N(C1=C(NC(C)C)C(=O)c2ccccc2C1=O)C(C)C was read as GLP-1R agonist 0%, RGS4 inh 15%, PTHR1 agonist -36%, GLP1R cytotox -18% and GLP1R inv ag 9%.
`CC1=NN(C(=O)COc2ccc(C)c(C)c2)C(O)(c2ccc(Cl)cc2)C1` (stereo not given) gave GLP-1R agonist 7%, RGS4 inh 14%, PTHR1 agonist -36%, GLP1R cytotox -13% and GLP1R inv ag 13µM*.
For CC1=CC(C)(C)n2c(O)c(N=NC(N)=S)c3c(C)c(C)cc1c32 the results were GLP-1R agonist 3%, RGS4 inh 7%, PTHR1 agonist inactive, GLP1R cytotox 5% and GLP1R inv ag -23%.
Screening CN(Cc1ccccc1)S(=O)(=O)c1cc(Br)cc2c1N(C(=O)C1CC1)CC2 returned GLP-1R agonist 1%, RGS4 inh -9%, PTHR1 agonist inactive, GLP1R cytotox 5% and GLP1R inv ag inconclusive.
For CC1CCCC(C)N1C(=O)Cn1cc(/C=C2/C(=O)Nc3ccccc32)c2ccccc21 (stereo not given) the results were GLP-1R agonist 0%, RGS4 inh 1%, PTHR1 agonist -14%[57.5 µM], GLP1R cytotox inconclusive and GLP1R inv ag 5.6µM*.
COc1ccc(/C=N/N2CCOCC2)cc1Cn1nc(C)c([N+](=O)[O-])c1C was read as GLP-1R agonist 2%, RGS4 inh -2%, PTHR1 agonist -19%, GLP1R cytotox -2% and GLP1R inv ag -17%.
`CCCCC(=O)N(C)c1c(CC)nc2c(OCc3ccccc3C)cccn12` gave GLP-1R agonist 9%, PTHR1 agonist -8%, GLP1R cytotox 6% and GLP1R inv ag 11µM*.
Screening COc1ccc(NC(=O)C2(C)Cc3c(-c4ccc(NC(C)=O)cc4)ccnc3O2)cn1 (stereo not given) returned GLP-1R agonist -5%, PTHR1 agonist -23%, GLP1R cytotox -24% and GLP1R inv ag -8%.
Screening Cc1ccc(OCCCCCCN2CCNCC2)cc1 returned GLP-1R agonist 14%, RGS4 inh 27%, PTHR1 agonist -22%, GLP1R cytotox -25% and GLP1R inv ag 2.2µM*.
CCc1ccc(NC(=O)CN(c2ccc(Cl)cc2)S(=O)(=O)c2ccsc2C(=O)OC)cc1 was read as RGS4 inh -23%, PTHR1 agonist -13%, GLP1R cytotox 1% and GLP1R inv ag 3.2µM*.
CCCCCOc1ccc(Br)cc1/C(C)=N/NC1=NCCN1 was read as GLP-1R agonist 1%, RGS4 inh -12%[11.4 µM], PTHR1 agonist -6%[57.5 µM], GLP1R cytotox inconclusive and GLP1R inv ag 2.2µM*.
For Cc1c(C(=O)N2CCCCC2)oc2ccc(S(=O)(=O)N3CC(C)CC(C)C3)cc12 (stereo not given) the results were GLP-1R agonist 1%, RGS4 inh 1%, PTHR1 agonist -84%[57.5 µM], GLP1R cytotox -17% and GLP1R inv ag 8.9µM*.
`CCCCN(CCCNc1ncnc2nc[nH]c12)c1ccccc1` gave GLP-1R agonist -1%, RGS4 inh 9%, PTHR1 agonist -35%, GLP1R cytotox -9% and GLP1R inv ag 10µM*.
